Screens as filed in PubChem.
Only some compounds are listed: those with a hit (about 6.3% of all), similar ones and a draw of the others.
TGFb inhibitor: inhibitors of TGF-b signaling. HepG2 CAGA-GFP TGF-b/SMAD3 reporter, GFP fluorescence, 18 h; TGF-beta stimulated, 500 pg/mL final. Potency, µM (doses to about 46.1 µM), for inactives: at the highest dose activity, negative = inhibition, hits mostly inhibitors. 1.2% of 410,000 active. AID 588855; also: % is scaled to controls: 0 for no effect and ±100 for the full control effect; nearly all actives have a fitted effect of over 65% in size
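TGF-beta reporter screen: HEPG2 CAGA-GFP, 1% FBS, 500 pg/mL TGF-beta final, 18 h; per-cell GFP summed per well; curves fitted and categorized by class.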
ATXN viability: cell viability loss in ATXN counter-screen. Potency, µM (highest dose often 56.7 µM), hits mostly cytotoxic. 0.49% of 400,000 active. S2 cells (HEK-293 line with an ATXN2-luciferase reporter) viability, CellTiter-Fluor protease fluorescence, 24 h; also: nearly all actives have a fitted effect of over 40% in size
ATXN2 expr inh: inhibitors of ATXN2 expression; HEK-293 ATXN2-luciferase reporter, luminescence, 24 h; Potency, µM (highest dose often 57 µM), for the others: top-dose activity change, negative = inhibition, hits mostly inhibitors; 0.72% of 360,000 active; also: % is scaled to controls: 0 for no effect and ±100 for the full control effect; nearly all actives have a fitted effect of over 55% in size
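ATXN2-luciferase reporter cells (luciferase flanked by upstream and downstream ATXN2 gene portions) were treated 24 h at 37 °C with compounds at up to 57 uM. SteadyGlo luminescence gave expression; GF-AFC fluorescence gave viability.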
Gal4-VP16 FLuc: inhibits Gal4-VP16 luciferase reporter, ROR gamma counter-screen; Drosophila S2 Gal4-VP16 UAS-luciferase, luminescence, 20 h; Potency, µM (series often up to 53.6 µM), without a hit: at the top dose activity, negative = inhibition, actives largely listed as inhibitors; 3.5% of 310,000 active;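 also: Gal4-VP16 expression switched on by copper sulfate through the metallothionein promoter; % is scaled to controls: 0 for no effect and ±100 for the full control effect; nearly all actives have a fitted effect of over 50% in size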
RORgamma inh: ROR gamma (mouse) transcription inhibition | P51450 | Drosophila S2 Gal4-RORgamma UAS-luciferase reporter, 20 h | Potency, µM (series often up to 53.6 µM), without a hit: at the top dose activity change, negative = inhibition, actives largely listed as inhibitors | 5.4% of 310,000 active | AID 2551; also: % is scaled to controls: 0 for no effect and ±100 for the full control effect; nearly all actives have a fitted effect of over 60% in size
Target sequence (P51450 whole entry, looked up, the tested form may be a part): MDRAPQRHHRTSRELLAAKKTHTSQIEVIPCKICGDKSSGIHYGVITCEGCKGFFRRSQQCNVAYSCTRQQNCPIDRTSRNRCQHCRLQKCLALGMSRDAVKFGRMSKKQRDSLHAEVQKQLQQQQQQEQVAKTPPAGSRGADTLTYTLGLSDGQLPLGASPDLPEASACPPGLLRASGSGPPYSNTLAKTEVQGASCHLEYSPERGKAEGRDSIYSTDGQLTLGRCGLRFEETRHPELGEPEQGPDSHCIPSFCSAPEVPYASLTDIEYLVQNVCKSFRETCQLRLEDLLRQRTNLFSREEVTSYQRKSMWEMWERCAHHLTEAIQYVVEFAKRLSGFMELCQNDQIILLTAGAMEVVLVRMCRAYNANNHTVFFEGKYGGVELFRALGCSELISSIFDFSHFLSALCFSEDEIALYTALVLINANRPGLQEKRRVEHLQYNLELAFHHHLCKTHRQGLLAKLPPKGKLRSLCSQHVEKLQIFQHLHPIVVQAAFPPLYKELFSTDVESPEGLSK
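Luciferase reporter read in Schneider cells carrying Gal4-RORγ (mouse) and UAS-Photinus luciferase; cells given compound 1 h before 700 uM copper sulfate induction, then incubated 20 h at ambient temperature.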
HepG2 tox-1: kills HepG2 cells in TGF-b inhibitor counter-screen; 0.76% of 410,000 active; AID 588856; Potency, µM (series often up to 46.1 µM), without a hit: top-dose activity change, negative = cytotoxicity, hits mostly cytotoxic; HepG2 CAGA-GFP viability, ATP luminescence, 18 h
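CellTiter-Glo luminescence gave cytotoxicity after 18 hours at 37 degrees C. The cells were HepG2 CAGA-GFP in 1% FBS DMEM, stimulated with 500 pg/mL TGF-beta after compound addition. %Activity was normalised to no-cell wells (complete cell-killing) and DMSO (no toxicity), and curves were fitted and classified.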
TGFb CAGA inh: TGF-b pathway inhibition, cherry-pick retest. 63% of 1,600 active. HepG2 CAGA-GFP TGF-b reporter, GFP fluorescence, 18 h; cells stimulated with TGF-beta, 500 pg/mL. AID 720534. shares compounds with TGFb inhibitor. Potency, µM (titrated, usually from 46.1 µM), without a hit: top-dose activity, negative = inhibition, actives largely listed as inhibitors; also: % is scaled to controls: 0 for no effect and ±100 for the full control effect; nearly all actives have a fitted effect of over 65% in size
HepG2 tox-2: HepG2 cytotoxicity, TGF-b inhibitor counterscreen | shares compounds with TGFb inhibitor | HepG2 CAGA-GFP viability, ATP luminescence, 18 h; cells stimulated with TGF-beta, 500 pg/mL | Potency, µM (highest dose often 46.1 µM), for the others: top-dose activity, negative = cytotoxicity, most hits filed as inhibitors | 27% of 1,600 active | AID 720535; also: % is scaled to controls: 0 for no effect and ±100 for the full control effect; nearly all actives have a fitted effect of over 70% in size
CCL64 TGFb inh: orthogonal confirmation of TGF-b inhibitors in CCL64 cells. shares compounds with TGFb inhibitor. CCL64 CAGA-GFP reporter, TGF-b stimulated, GFP fluorescence, 18 h. Potency, µM (series often up to 46.1 µM), inactives show at the top dose activity, negative = inhibition, most hits filed as inhibitors. 41% of 1,600 active; also: nearly all actives have a fitted effect of over 65% in size
COP TGFb inh: TGF-b inhibition validated with COP promoter | shares compounds with TGFb inhibitor | HepG2 COP-GFP TGF-b reporter, GFP fluorescence, 18 h; cells stimulated by added recombinant TGF-beta | Potency, µM (doses to about 46.1 µM), for inactives: top-dose activity, negative = inhibition, most hits filed as inhibitors | 3% of 1,600 active | AID 720537; also: nearly all actives have a fitted effect of over 70% in size
* hit, by the source's call; i = inactive; ? = inconclusive; / = no result given; [ ] = remark or other dose. Calls follow the shape of the dose curve; as a rule, active = well fitted curve in the direction sought with a large enough effect; inconclusive = small, poorly fitted or top-dose-only effect, or another doubt; inactive = no such curve, though single readings can be large; an effect the other way counts as inactive or inconclusive. Potency is read from the fitted curve at half-maximal effect.

SMILES	TGFb inhibitor	ATXN viability	ATXN2 expr inh	Gal4-VP16 FLuc	RORgamma inh	HepG2 tox-1	TGFb CAGA inh	HepG2 tox-2	CCL64 TGFb inh	COP TGFb inh
COc1cc(OC)c2c(-c3cccc(-c4ccc(NC(C)=O)cc4)c3)cc(=O)oc2c1	4.5µM*	?	9%	-16%	-18%	-13%	1.6µM*	-14%	2.1µM*	13%
O=C(NC1=C(Nc2ccc(Cl)cc2)C(=O)c2ccccc2C1=O)c1ccccc1	8.9µM*	?	-10%	?	14µM*	28µM*	15µM*	21µM*	?	-28%
O=C1Cc2c([nH]c3ccc(Br)cc23)-c2ccccc2N1	2.8µM*	?	59%	25µM*	-5%	-9%	0.92µM*	3.7µM*	2.9µM*	28%
Cc1c(Cl)sn(-c2ccc(Cl)cc2)c1=O	?	30µM*	8.9µM*	2.8µM*	1.6µM*	-140%	/	/	/	/
Cc1ccc([N+](=O)[O-])cc1NC(=S)NC(=O)C(C)(C)C	?	i	-2%	5%	?	-26%	/	/	/	/
Cc1ccccc1C(=O)N1CCN(c2ccc(NC(=O)CSc3ccc(Cl)cc3)cc2)CC1	4.5µM*	i	?	?	?	-4%	4.1µM*	?	?	14%
COc1ccc(Nc2nnc(-c3ccc(N4CCOCC4)c([N+](=O)[O-])c3)c3ccccc23)cc1	?	i	4%	-7%	29%	4%	4.1µM*	2%	?	23%
CC1=C(C(=O)Nc2ccc(C)cc2C)C(c2sccc2C)n2ncnc2N1 (configuration not stated)	-6%	i	7%	/	/	6%	/	/	/	/
Cc1nnc(N2CCC(C(=O)NCCc3ccccc3Cl)CC2)c2nn(-c3ccccc3)c(C)c12	?	?	-36%	/	/	-54%	/	/	/	/
COc1ccc(NS(=O)(=O)c2cc(NC(=O)CNC(=O)c3cccc(OC)c3)ccc2C)cc1	?	i	5%	-9%	?	7%	?	-8%	?	-1%
Cc1cc([N+](=O)[O-])ccc1NCc1ccccc1	-31%	i	5%	-6%	22%	-15%	/	/	/	/
Cc1cc(=O)[nH]c2c(N=Nc3ccc(O)cc3)c(N)nn12	12%	?	/	?	?	8%	/	/	/	/
Cc1ccccc1OCC(O)Cn1c(=N)n(Cc2ccccc2)c2ccccc21 (configuration not stated)	7.1µM*	32µM*	?	?	-29%	7.9µM*	?	?	?	-27%
Cc1noc(C)c1-c1ccc2ncnc(NC3CC3)c2c1	/	/	/	-16%	-25%	/	/	/	/	/
Cc1sc2ncnc(N/N=C/c3cccc(O)c3)c2c1C	?	/	40%	?	?	-27%	/	/	/	/
CCNC(=S)N/N=C/c1cc(C)ccc1C	5%	i	0%	2.5µM*	1.8µM*	-21%	/	/	/	/
Nc1ccccc1C(=O)NC(=O)Nc1ccc(Oc2ncc(Br)cn2)c(Cl)c1	?	?	-9%	/	/	0%	?	-8%	5.8µM*	-18%
OCC1(Cc2ccccc2)CCN(Cc2cnc(-c3ccc(Cl)cc3)nc2)CC1	8.9µM*	i	22%	2%	23%	16µM*	-10%	?	0%	36%
O=c1cc(-c2ccccc2O)oc2ccc3ccccc3c12	/	/	/	7.1µM*	6.3µM*	/	/	/	/	/
COc1ccccc1/C=C/C=N/n1c(-c2ccncc2)n[nH]c1=S	31%	?	-11%	?	?	-2%	/	/	/	/
CCCCCC(=O)Nc1cccc(C2=NOC3(C2)C[C@H](C(N)=O)N(C(=O)c2ccccc2C(=O)c2ccccc2)C3)c1 (some centres not stated)	11µM*	i	-24%	1%	7%	-21%	?	-10%	?	3%
COc1cc(/C=N/n2cc(-c3ccccc3)[nH]c2=S)cc(OC)c1O	16µM*	i	/	-13%	?	-2%	15µM*	1%	-30%	3%
CC[C@]12c3[nH]c4cc(-c5ccco5)ccc4c3CCN1C(=O)[C@@H](CC(=O)NCc1cccc(C(F)(F)F)c1)C[C@@H]2C(=O)N1CCN(C(=O)C2CC2)CC1	10µM*	?	?	/	/	-5%	15µM*	?	?	25%
COc1ccc(CC(N)c2csc(NC(=O)Nc3ccccc3C(C)C)n2)cc1 (configuration not stated)	5.6µM*	?	?	/	/	-106%	?	?	?	?
